WRN inhibitor: inhibitors of human WRN helicase; Q14191; Potency, µM (doses to about 114 µM), usual class: inhibitors; WRN helicase unwinding, fluorescent forked duplex, kinetic; 360,000 compounds, 0.46% hits; further: nearly all actives have a fitted effect of over 55% in size
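Screening of the MLSMR collection measured strand separation of a quenched forked DNA duplex (100 nM) by 20 nM WRN with 2 mM ATP, all final. Compounds were preincubated with enzyme 15 min at room temperature.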
POLB inh: DNA polymerase beta (human) inhibition; P06746; Pol beta primer extension/strand displacement, fluorescence kinetic; Potency, µM (series often up to 114 µM), hits mostly inhibitors; 340,000 compounds, 1.3% hits
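10 nM enzyme + cpd, 15 min RT; start with substrate 50 nM final; read 0 min and after 10 min RT. Corrected, normalized data; 4-parameter Hill curve fit.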
Pol eta inh: inhibitors of human DNA polymerase eta. Q9Y253. recombinant Pol eta, fluorescent DNA replication assay. Potency, µM (highest dose often 114 µM), usual class: inhibitors. 390,000 compounds, 1.2% hits. AID 588591
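Fluorescent replication assay: 50 nM final substrate added after a 15 min room-temperature compound preincubation with 10 nM enzyme. Signal taken at 0 min and again at 10 min.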
POLI inh: DNA polymerase iota (human) inhibition. Q9UNA4. Pol iota fluorescent replication assay, 10 min. Potency, µM (top dose mostly 115 µM), usual class: inhibitors. 390,000 compounds, 1% hits. AID 588590
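Fluorescent replication assay read twice, at 0 min and 10 min after adding 50 nM (final) substrate. Enzyme (10 nM) and compounds were first incubated 15 min at room temperature; enzyme-free buffer wells were negative controls.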
Pol kappa inh: blocks human DNA polymerase kappa activity; Potency, µM (series often up to 107 µM), usual class: inhibitors; purified Pol kappa, fluorescent DNA synthesis assay, 10 min; 400,000 compounds, 0.53% hits
Target sequence (Q9UBT6 whole entry, looked up): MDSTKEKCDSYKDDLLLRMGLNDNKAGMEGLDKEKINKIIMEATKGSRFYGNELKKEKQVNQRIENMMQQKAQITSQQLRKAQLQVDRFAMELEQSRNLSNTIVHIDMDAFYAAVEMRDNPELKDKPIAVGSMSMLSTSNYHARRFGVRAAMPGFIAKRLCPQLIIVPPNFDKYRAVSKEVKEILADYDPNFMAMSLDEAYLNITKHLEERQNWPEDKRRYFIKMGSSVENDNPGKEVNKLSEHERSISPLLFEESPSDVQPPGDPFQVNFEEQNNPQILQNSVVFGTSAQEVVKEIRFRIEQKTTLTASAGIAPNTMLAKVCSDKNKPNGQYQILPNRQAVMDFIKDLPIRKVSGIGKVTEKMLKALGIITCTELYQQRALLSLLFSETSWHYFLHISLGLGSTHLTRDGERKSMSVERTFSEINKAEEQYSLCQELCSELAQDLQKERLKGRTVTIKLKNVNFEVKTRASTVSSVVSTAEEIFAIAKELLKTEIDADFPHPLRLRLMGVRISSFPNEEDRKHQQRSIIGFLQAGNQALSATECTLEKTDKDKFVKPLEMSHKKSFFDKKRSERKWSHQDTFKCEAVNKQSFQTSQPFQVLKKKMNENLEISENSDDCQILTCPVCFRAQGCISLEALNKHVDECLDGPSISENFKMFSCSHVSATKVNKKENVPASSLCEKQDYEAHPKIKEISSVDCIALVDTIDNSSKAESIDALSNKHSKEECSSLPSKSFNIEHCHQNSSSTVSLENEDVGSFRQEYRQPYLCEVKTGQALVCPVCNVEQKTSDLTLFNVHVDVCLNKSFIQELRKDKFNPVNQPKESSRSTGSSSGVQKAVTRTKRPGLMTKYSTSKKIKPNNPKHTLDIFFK
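10 nM Pol kappa was preincubated with compounds for 15 min at room temperature. Reaction started with 50 nM (final) substrate. Fluorescence read kinetically at 0 and 10 min.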
FEN1 inhibitor: blocks human flap endonuclease 1; P39748; Potency, µM (series often up to 114 µM), usual class: inhibitors; 390,000 compounds, 0.35% hits; Recombinant FEN1 flap cleavage, fluorescence, 15 min; further: nearly all actives have a fitted effect of over 65% in size
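Recombinant FEN1 (10 nM) was preincubated with pin-transferred compounds for 15 min at room temperature, then flap DNA substrate (50 nM final) was added. Plates were read at 0 and 15 min, and normalized concentration–response data were fitted to a four-parameter Hill equation.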
A number is an active result; – = inactive; ? = inconclusive; · = no result shown; ! = repeats disagree; [ ] = remark or other dose. In the library only some 2.4% were active in any assay of this set; here they are far more common. The call rests on the fitted dose curve; in most records, active means well fitted curve in the direction sought with a large enough effect; inconclusive means small, poorly fitted or top-dose-only effect, or another doubt; inactive means no such curve, though single readings can be large; an effect the other way counts as inactive or inconclusive.

SMILES	WRN inhibitor	POLB inh	Pol eta inh	POLI inh	Pol kappa inh	FEN1 inhibitor
CCc1ccc(CNC(=O)c2sc3ncccc3c2-n2c(C)ccc2C)cc1	·	–	–	–	–	–
CCOc1ccc2nc3cc(N)ccc3c(N)c2c1	·	·	·	·	22µM	·
CCOc1cc(/C=C2/C(=N)N3C(=NC2=O)SN=C3S(=O)(=O)CC)ccc1OC(=O)c1ccco1	–	–	79µM	?	–	–
COc1ccccc1Nc1nnc(SCC(=O)N2CCCC2=O)s1	–	–	–	–	–	–
CN(C)S(=O)(=O)N1CCC(Oc2cccc(C(=O)N3CCCCCCC3)c2)CC1	–[11.6 µM]	–	–	89.1µM	–	–
CCCc1ccc(C(=O)NNC(=O)c2ccc(Br)cc2)cc1	–	44.7µM	?	?	–	–
CC(Sc1nnc2c(n1)[nH]c1ccccc12)C(=O)NC1CCCCC1 (configuration not stated)	–	44.7µM	–	–	–	–
CN(C)c1ccc(/C=C/C=C2/SC(=S)N(c3ccccc3)C2=O)cc1	?	–	–	?	–	–
Cc1ccc(C(=O)Nc2ccc(C(=O)N/N=C/c3cccnc3)cc2)cc1	–[11.6 µM]	?	–	79µM	–	–
CCOC(=O)/C=C1/N(C)c2ccccc2C1(C)C	–	–	–	–	–	–
COc1ccc(S(=O)(=O)Nc2nc3ccccc3nc2Nc2ccc3c(c2)OCO3)cc1	·	–	·	·	·	·
Cn1cc(C(=O)NCCN2CCN(c3cccc(Cl)c3)CC2)c2c3ccccc3n(C)c2c1=O	–	–	?	100µM	?	–
Cc1cc(Cl)n2c(nc3ccccc32)c1C#N	?	89µM	40µM	22µM	–	–
COc1cc(/C=N/NC(=O)c2cc(-c3ccco3)nc3ccccc23)cc(OC)c1O	–[11.6 µM]	50.1µM	?	44.7µM	?	–
O=C(N/N=C/c1ccc(O)cc1O)C1CC1	–	·	–	–	–	–
Cc1cccc(/C=C/C(=O)c2ccc([N+](=O)[O-])o2)c1	–	·	?	11.2µM	–	–
CC(=O)c1ccc(N2CCN(C(=O)C3CCN(S(=O)(=O)c4cccc5nonc45)CC3)CC2)cc1	·	–	–	–	–	–
COc1ccc(/C=N\NC(=O)c2cc3c(ccc4ccccc43)o2)cc1O	–[11.6 µM]	–	50.1µM	28.2µM	–	?
COc1ccc(NC(=O)c2cc3c(COC(C)=O)cnc(C)c3oc2=Nc2cccc(C(=O)O)c2)c(OC)c1	–	–	3.2µM	–	–	?
Cc1cc2c([nH]c3ccccc32)c(C)n1	–	–	–	–	–	–
N=C1CCC(=N)c2c1c(O)c1ccccc1c2O	31.6µM	39.8µM	12.6µM	22.4µM	22.4µM	39.8µM
Cc1ccc(NC(=O)C2CCN(c3cc(C)nc4c(-c5ccc(Cl)cc5)c(C)nn34)CC2)c(C)c1	·	–	–	–	–	–
O=C(O)c1cccc(S(=O)(=O)Nc2cccc(S(=O)(=O)N3CCCCCC3)c2)c1	–[11.6 µM]	–	–	89µM	–	–
COc1ccc(OC)c(NC(=O)c2cn3c4c(ccc(Cl)c4c2=O)OC(C)C3)c1 (configuration not stated)	·	–	–	–	–	–
COc1ccc(C(=O)CSc2ccc(-c3ccco3)nn2)cc1	–	14.1µM	?	?	–	–
SMILES	WRN inhibitor	POLB inh	Pol eta inh	POLI inh	Pol kappa inh	FEN1 inhibitor
CN(C)c1ccc(/C=C/c2cc[n+]([O-])c3ccccc23)cc1	·	·	·	–	–	–
CC(C)(C)c1ccc(OCC(=O)Nc2c(C(=O)c3ccc(F)cc3)oc3ccccc23)cc1	·	–	–	–	–	–
O=S(=O)(Nc1cc(Sc2cccc3cccnc23)c(O)c2ccccc12)c1ccc(F)cc1	22µM	–	–	?	–	?
CCCCNS(=O)(=O)c1ccc2nc(-c3cccnc3)cc(C(=O)NCCCOCC)c2c1	·	45µM	–	–	–	–
COc1ccc(C2Nc3ccccc3C(=O)N2Cc2ccco2)cc1COc1c(C)cccc1C (configuration not stated)	·	·	·	25µM	–	–
CCCC(C)NC(=O)Cc1ccc(S(=O)(=O)N2CCOCC2)s1 (configuration not stated)	–	·	–	–	–	–
NC(=O)N(CCC(=O)O)c1ccccc1	–	20µM	?	–	–	–
Cc1cc(C)n(-c2nc(C)c(C)c(=O)n2CC(=O)Nc2ccc(Cl)c(Cl)c2)n1	·	–	–	–	–	–
CCc1ccc(NC(=O)Cn2c(=O)n(CC3CCCO3)c(=O)c3cc(OC)c(OC)cc32)cc1 (configuration not stated)	·	–	–	–	–	–
Nc1cc2nsnc2cc1Br	?	?	3.5µM	3.5µM	–	?
COc1ccccc1Nc1nnc(C)c(=O)[nH]1	–	–	–	–	–	–
COc1ccc(Nc2ncc(C(=O)Nc3ccc(F)cc3F)c3ccccc23)cc1	·	–	–	?	–	–
C[S+](C)CC(=O)c1ccc2ccccc2c1	·	·	·	?	–	–
CCCCCCCCCCCC(=O)NC(Cc1ccc(OC)c([N+](=O)[O-])c1)C(=O)O (configuration not stated)	–	–	–	–	–	–
O=[N+]([O-])c1cc(/C=N\Nc2nc(-c3ccccc3)cs2)ccc1O	?	40µM	79µM	?	–	?
CC(=O)Nc1ccn(C2OC(C(COC(C)=O)NC(=O)C(C)NC(=O)OC(C)(C)C)C(OC(C)=O)C2OC(C)=O)c(=O)n1 (configuration not stated)	·	·	·	–	–	–
CCCOC(=O)C1=C(C)N(C)C(=O)NC1c1cc2c(cc1[N+](=O)[O-])OCO2 (configuration not stated)	–[11.6 µM]	?	–	4.5µM	79µM	–
C=C1C=C(C)n2ncc(C(=O)Nc3ccc(NC(C)=O)c(Cl)c3)c2N1	·	·	·	–	–	–
O=C(N/N=C/c1ccc(O)c(O)c1O)/C(=C/c1ccc([N+](=O)[O-])cc1)NC(=O)c1ccccc1	40µM	–	–	?	–	?
CC1CC1C(=O)OCC(=O)Nc1ccc2[nH]c(=O)[nH]c2c1 (configuration not stated)	–	25.1µM	50.1µM	39.8µM	–	–
Cc1c(OCC(N)=O)ccc2c(-c3ccccc3)cc(=O)oc12	50µM	–	?	–	–	?
O=C(Nc1cccnc1)c1cc2c(ccc3ccccc32)o1	?	31.6µM	?	50.1µM	?	–
CSc1ccc(NC(=O)Nc2ccc(C(=O)NCC(=O)O)cc2)cc1	–	28µM	?	–	–	–
N#CC1=C(N)C2=C(N3CCCCC3)CCCC2C1(C#N)C#N (configuration not stated)	?	–	–	?	50µM	?
CCCCNC(=O)[C@@H]1CC=C[C@@H]2CCN(Cc3ccc(OC)c(OC)c3)C(=O)[C@@H]21	·	·	·	–	–	–
C[N+](C)(C)CC(=O)N/N=C/c1c2ccccc2cc2ccccc12	–[11.6 µM]	45µM	–	–	–	50µM
COc1cc(OC)c(NC(=O)c2c(C)nn(-c3ccc(C)cc3)c2-n2cccc2)cc1Cl	·	–	–	–	–	–
CC[C@H](C)[C@H](NC(=O)[C@H](Cc1ccc(O)cc1)NC(=O)[C@H](CCCNC(=N)N)NC(=O)[C@H](CCCNC(=N)N)NC(=O)[C@H](CC(C)C)NC(=O)[C@H](CC(=O)O)NC(=O)[C@H](C)NC(=O)[C@H](C)NC(=O)[C@H](Cc1ccc(O)cc1)NC(=O)[C@H](CCC(N)=O)NC(=O)[C@H](C)NC(=O)[C@H](CCSC)NC(=O)[C@H](CCC(N)=O)NC(=O)[C@H](CCC(=O)O)NC(=O)[C@@H]1CCCN1C(=O)[C@@H](NC(=O)[C@H](C)NC(=O)[C@H](CC(N)=O)NC(=O)[C@H](CC(=O)O)NC(=O)CNC(=O)[C@@H]1CCCN1C(=O)[C@H](Cc1ccc(O)cc1)NC(=O)[C@@H](NC(=O)[C@@H]1CCCN1C(=O)[C@H](CCC(=O)O)NC(=O)[C@H](CC(C)C)NC(=O)[C@@H]1CCCN1C(=O)[C@H](C)N)C(C)C)[C@@H](C)O)C(=O)N[C@@H](CC(N)=O)C(=O)N[C@@H](CCSC)C(=O)N[C@@H](CC(C)C)C(=O)N[C@H](C(=O)N[C@@H](CCCNC(=N)N)C(=O)N1CCC[C@H]1C(=O)N[C@@H](CCCNC(=N)N)C(=O)N[C@@H](Cc1ccc(O)cc1)C(N)=O)[C@@H](C)O	·	·	·	·	–	·
Cc1cc(Cl)ccc1NC(=O)CN1C(=O)COc2ccc(S(=O)(=O)N3CCC(C)CC3)cc21	·	–	–	–	–	–

Compound activity (PubChem)
